Experimental data from the supplement of paper PMC13380429.

test system: Vero E6 infected with SARS-CoV-2; assay: SARS-CoV-2 infection rate relative to infected DMSO; higher = more infection, active = 60 or less; settings: 24 h

Compound | SARS-CoV-2 infection rate
COC(=O)CC[C@@H]1N=C(c2ccccn2)c2cc(Br)ccc2-n2c(C)cnc21 [remimazolam] (10 µM) | 95% (inactive)
CC(C[N+](C)(C)C)OC(N)=O (stereo not given) [bethanechol] (10 µM) | 106% (inactive)
CCCCOc1cc(C(=O)OCCN(CC)CC)ccc1N [oxybuprocaine] (10 µM) | 114% (inactive)
O=C(O)c1cc2ccccc2s1 (10 µM) | 88% (inactive)
CC(=O)O[C@@H]1C[C@H]2C(C)(C)C(=O)C=C[C@]2(C)[C@H]2CC[C@@]3(C)[C@H](c4ccoc4)OC(=O)[C@H]4O[C@]43[C@@]21C [gedunin] (10 µM) | 106% (inactive)
CN1C(=O)C[C@@H](C(=O)N[C@@H](Cc2c[nH]cn2)C(=O)N2CCC[C@H]2C(N)=O)NC1=O [taltirelin] (10 µM) | 87% (inactive)
OC[C@H]1O[C@@H](O[C@@H]2[C@@H](CO)OC(O)(CO)[C@H]2O)[C@H](O)[C@@H](O)[C@H]1O (mixture of isomers) [lactulose] (10 µM) | 97.5% (inactive)
CCCc1c(OCC(O)COc2ccc3c(=O)cc(C(=O)O)oc3c2CCC)ccc(C(C)=O)c1O (stereo not given) (10 µM) | 99.5% (inactive)
CNC(=O)c1c(C)oc2cc(Oc3ncnc4cc(OC)c(OC)cc34)ccc12 [fruquintinib] (10 µM) | 110% (inactive)
CCC(CC)[C@H](NC(C)=O)[C@@H]1[C@H](O)[C@@H](C(=O)O)C[C@H]1NC(=N)N [peramivir] (10 µM) | 102% (inactive)
COc1ccc(-n2nc(CCC(=O)N(C)O)cc2-c2ccc(Cl)cc2)cc1 [tepoxalin] (0.833333 µM) | 104% (inactive)
NS(=O)(=O)c1cc2c(cc1Cl)NC(CC1CCCC1)NS2(=O)=O (stereo not given) [cyclopenthiazide] (10 µM) | 100% (inactive)
C=CCN1CCc2cc(O)c(O)cc2[C@H](c2ccccc2)C1 (10 µM) | 95% (inactive)
O=C(OCCOCCO)c1ccccc1Nc1cccc(C(F)(F)F)c1 [etofenamate] (10 µM) | 112% (inactive)
O=C(O)c1ccccc1 [benzoic-acid] (10 µM) | 110% (inactive)
COc1ccccc1CC(=N)N1C[C@@H]2C(=O)CCC(c3ccccc3)(c3ccccc3)[C@@H]2C1 (10 µM) | 110% (inactive)
NC12CC3CC(CC(C3)C1)C2 [amantadine] (10 µM) | 110% (inactive)
O=C(NCC(=O)N1CCCC1)Nc1ccc2cnccc2c1 (10 µM) | 98% (inactive)
CCOC(=O)[C@@](C)(N)Cc1ccc(O)c(O)c1 [methyldopate] (10 µM) | 108% (inactive)
CCCCC/C=C\C=C\CCCCCCCCC(=O)O [trans-10,cis-12-conjugated-linoleic-acid] (10 µM) | 104% (inactive)

Compound | SARS-CoV-2 infection rate
O=C(O)Cc1ccc(OCc2ccccc2)c(Cl)c1 [benzofenac] (10 µM) | 106% (inactive)
Cn1nnc(-c2ccc(-c3ccc(N4C[C@H](CO)OC4=O)cc3F)cn2)n1 [tedizolid] (10 µM) | 100% (inactive)
COc1cc(-c2ccc(=O)[nH]n2)ccc1OC(F)F [zardaverine] (10 µM) | 83.5% (inactive)
OCc1ccccc1O[C@@H]1O[C@H](CO)[C@@H](O)[C@H](O)[C@H]1O [salicin] (10 µM) | 99% (inactive)
C[C@@H](O)[C@H]1C(=O)N2C(C(=O)O)=C([C@H]3CCCO3)S[C@H]12 [faropenem] (10 µM) | 92.5% (inactive)
CCN(CCCCOC(=O)c1ccc(OC)c(OC)c1)C(C)Cc1ccc(OC)cc1 (stereo not given) [mebeverine] (10 µM) | 94.5% (inactive)
N#CC(C#N)=Cc1ccc(O)c(O)c1 [tyrphostin-AG-18] (10 µM) | 100% (inactive)
C=C1C(=O)O[C@@H]2[C@H]3C(C)=CC[C@@]34O[C@@]4(C)CC[C@@H]12 [arglabin] (10 µM) | 68% (inactive)
FCc1ccc(OCCOc2ccc(Cl)cc2Cl)c(Cl)n1 (10 µM) | 116% (inactive)
CNc1ccc([N+](=O)[O-])cc1-n1cnc(-c2ccc(C(F)(F)F)cc2)c1 (10 µM) | 97% (inactive)
COc1ccc([C@@H]2CC(=O)c3c(O)cc(O[C@@H]4O[C@H](CO)[C@@H](O)[C@H](O)[C@H]4O[C@@H]4O[C@@H](C)[C@H](O)[C@@H](O)[C@H]4O)cc3O2)cc1O [neohesperidin] (10 µM) | 112% (inactive)
O=C(/C=C/c1cccc(F)c1)NC1CC1 [cinflumide] (10 µM) | 110% (inactive)
CN(C)CCC(c1ccccc1)c1ccccn1 (stereo not given) [pheniramine] (10 µM) | 110% (inactive)
N#Cc1ccncn1 [4-pyrimidinecarbonitrile] (10 µM) | 97% (inactive)
O=[N+]([O-])O[C@H]1CO[C@H]2[C@@H]1OC[C@H]2O[N+](=O)[O-] [isosorbide-dinitrate] (10 µM) | 112% (inactive)
COc1cc(Oc2ccnc3cc(OC)c(OC)cc23)ccc1NC(=O)NC(C)c1nccs1 (stereo not given) (10 µM) | 101% (inactive)
COCc1c(-c2ccc(NC(=O)Nc3cc(C(F)(F)F)ccc3F)c(F)c2)c2c(N)ncnn2c1CN1CCOCC1 (0.833333 µM) | 96.5% (inactive)
N#Cc1ccc(N(Cc2ccc(Br)cc2)n2cnnc2)cc1 (10 µM) | 102% (inactive)
CNC(=O)c1cc(COc2nnc(Nc3ccc(Cl)cc3)c3ccoc23)ccn1 [telatinib] (10 µM) | 107% (inactive)
COc1ccc([C@@H]2CC(=O)c3c(O)cc(O[C@@H]4O[C@H](CO[C@@H]5O[C@@H](C)[C@H](O)[C@@H](O)[C@H]5O)[C@@H](O)[C@H](O)[C@H]4O)cc3O2)cc1O [hesperidin] (10 µM) | 108% (inactive)
